Screening data as filed in PubChem.
The list is not random: actives were taken first. Their share in the collection is about 2.4%.
POLI inh – qHTS for Inhibitors of Polymerase Iota; DNA polymerase iota (Homo sapiens), Q9UNA4; Pol iota fluorescent replication assay, 10 min; Potency, µM (doses to about 115 µM), without a hit: at the highest dose activity, negative = inhibition, most hits filed as inhibitors; actives 1% (n = 390,000); AID 588590, 2011
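Fluorescent replication assay read twice, at 0 min and 10 min after adding 50 nM (final) substrate. Enzyme (10 nM) and compounds were first incubated 15 min at room temperature; enzyme-free buffer wells were negative controls.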
WRN inhibitor – qHTS for Inhibitors of WRN Helicase | Bifunctional 3'-5' exonuclease/ATP-dependent helicase WRN (Homo sapiens), Q14191 | WRN helicase unwinding, fluorescent forked duplex, kinetic | Potency, µM (top dose mostly 114 µM), inactives show at the highest dose activity change, negative = inhibition, hits mostly inhibitors | actives 0.46% (n = 360,000); note: % is set by controls: 0 for no effect and ±100 for the full control effect; nearly all actives have a fitted effect of over 55% in size
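Kinetic red-fluorescence monitoring (525/598 nm) tracks WRN helicase activity after 100 nM fluorophore-quencher forked duplex and 2 mM ATP are added to 20 nM enzyme pretreated 15 min at room temperature with compound.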
Pol kappa inh – qHTS for Inhibitors of Polymerase Kappa; DNA polymerase kappa (Homo sapiens), Q9UBT6; purified Pol kappa, fluorescent DNA synthesis assay, 10 min; Potency, µM (highest dose often 107 µM), inactives show at the highest dose activity, negative = inhibition, hits mostly inhibitors; AID 588579, 2011; actives 0.53% (n = 400,000); note: % is set by controls: 0 for no effect and ±100 for the full control effect
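First, compounds were pin-transferred onto 10 nM Pol kappa. After 15 min at room temperature, substrate was added to 50 nM final. Fluorescence was then measured kinetically at 0 and 10 min.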
POLH inh – qHTS for Inhibitors of Polymerase Eta; DNA polymerase eta (Homo sapiens), Q9Y253; recombinant Pol eta, fluorescent DNA replication assay; Potency, µM (doses to about 114 µM), for the others: top-dose activity change, negative = inhibition, most hits filed as inhibitors; actives 1.2% (n = 390,000); AID 588591, 2011; note: % is set by controls: 0 for no effect and ±100 for the full control effect
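Fluorescent replication assay: 50 nM final substrate added after a 15 min room-temperature compound preincubation with 10 nM enzyme. Signal taken at 0 min and again at 10 min.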
Pol beta inh – qHTS Assay for Inhibitors of DNA Polymerase Beta. AID 485314, 2010. Pol beta primer extension/strand displacement, fluorescence kinetic. Potency, µM (series often up to 114 µM), for the others: top-dose activity change, negative = inhibition, usual class: inhibitors. P06746. actives 1.3% (n = 340,000); note: % is set by controls: 0 for no effect and ±100 for the full control effect
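Enzyme-only controls used 10 nM Pol beta; buffer lacking enzyme served as negative control. Compound preincubated 15 min, then 50 nM substrate added; 0 and 10 min reads at room temperature.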
FEN1 inh – qHTS Assay for the Inhibitors of Human Flap endonuclease 1 (FEN1) | Recombinant FEN1 flap cleavage, fluorescence, 15 min | Potency, µM (highest dose often 114 µM), for the others: top-dose activity change, negative = inhibition, actives largely listed as inhibitors | actives 0.35% (n = 390,000) | AID 588795, 2011; note: % is set by controls: 0 for no effect and ±100 for the full control effect; nearly all actives have a fitted effect of over 65% in size
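Potency values derive from four-parameter Hill fits of normalized qHTS data. The reaction used 10 nM FEN1 preincubated 15 min at room temperature with compound, then 50 nM DNA substrate, read at 0 and 15 min.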
Active calls of the source: *; u = inconclusive; x = no result shown; [ ] = another dose, or the depositor's remark. Calls come from the whole dose curve; as a rule, active = well fitted curve in the direction sought with a large enough effect; inconclusive = small, poorly fitted or top-dose-only effect, or another doubt; inactive = no such curve, though single readings can be large; an effect the other way counts as inactive or inconclusive. Potency is the fitted concentration of half-maximal effect.

SMILES | POLI inh | WRN inhibitor | Pol kappa inh | POLH inh | Pol beta inh | FEN1 inh
Cc1ccc(C)c(N2CCN(C(=O)c3cnn(-c4ccccc4Cl)c3C3CCN(C(=O)OC(C)(C)C)CC3)CC2)c1 | 20.7% | x | -2.8% | -20.2% | -0.4% | -6.2%
Cc1cccc(C)c1NC(=O)CN1C(=O)c2cccc3cccc1c23 | 6.8% | x | -1.5%[60.1 µM] | -14.9% | 1.6% | -3.8%
CC(=O)Nc1cccc(NC(=O)CSc2ccc(-c3ccccn3)nn2)c1 | 49.2% | 3.0% | -20.3% | 13.2% | 25.1µM* | -1.5%
O=C(Cn1c(-c2cccs2)cc2cc(Cl)ccc21)N1CCCCC1 | -5.5% | x | -7.0% | -22.2% | 0.3% | -9.9%
CCOC(=O)c1c(C)sc(-c2c(-c3cc(C)ccc3C)[nH]c3c2c(=O)n(C)c(=O)n3C)c1O | u | x | -22.7% | u | 5.62µM* | -0.2%
COc1ccc(C(=O)Nc2cccc3cccnc23)cc1OC | 5.4%[58.9 µM] | -0.3% | -9.8% | -8.4% | 24.4% | -20.5%
CCOC(=O)COc1c(Br)cc(C2NC(=O)NC(C)=C2C(C)=O)cc1OC (stereo unspecified) | u | -18.2%[57.1 µM] | u | 22.4µM* | u | -9.2%
Cc1ccccc1NC(=O)CSc1nc(-c2cccs2)nc2cc(=O)[nH]n12 | 89.1µM* | x | u | -13.9% | u | -9.7%
CCCCCC/C(C)=C1/SC(=S)NC1=O | u | -16.0% | -6.8% | -17.6% | 5.6% | -6.8%
N#C/C(=C\c1ccc(Sc2ccccc2)o1)c1nc2ccccc2[nH]1 | -4.2% | u | -29.6% | u | 39.8µM* | u
N#Cc1c(NC(=O)c2ccccc2)sc2c1CCCCC2 | 8.0% | -6.3% | -18.1% | -7.5% | 10.2% | -1.5%
COc1cc(CCNC2=CC(=O)c3ncccc3C2=O)ccc1O | 28.2µM* | -4.5% | -11.7% | 15.8µM* | x | -8.6%
COc1cccc(CNC(=O)c2nnn(CC(=O)Nc3ccc4c(c3)OCO4)c2N)c1 | -11.5% | -4.9% | -9.1% | -4.2% | u | -27.2%
CCN(CC)CCOc1c(Br)ccc2c1sc1nc3n(c(=O)c12)CCC3 | u | 8.1%[57.1 µM] | 1.5% | 3.0% | -11.5% | 50.1µM*
O=C(O)CS(=O)(=O)c1ccc(Oc2ccc(S(=O)(=O)CC(=O)O)cc2)cc1 | 58.6% | 6.5% | -15.0% | -17.4% | -37.2% | 2.9%
CC[C@]12c3[nH]c4cc(-c5ccco5)ccc4c3CCN1C(=O)[C@@H](CC(=O)NCC13CC4CC(CC(C4)C1)C3)C[C@@H]2C(=O)N1CCN(C(=O)c2ccco2)CC1 | 28.2µM* | 4.3%[11.6 µM] | -25.6% | -13.4% | x | 4.0%
O=C(O)c1ccc(S(=O)(=O)N(CCc2ccccc2)Cc2ccc(Cl)cc2)cc1 | 0.7% | -5.3% | -12.1% | 0.4% | 50.1µM* | -15.0%
Nc1ccc(C(=O)O)cc1 | 35.4% | 7.5% | 13.6% | -12.8% | x | -1.4%
CCOC(=O)c1c(C)sc(-c2c(-c3cccc(Cl)c3)[nH]c3c2c(=O)n(C)c(=O)n3C)c1O | 79.4µM* | x | -20.8% | x | -4.6% | -16.2%
O=C(C[N+]1(CC(O)c2ccccc2)CCCCC1)c1ccccc1 (stereo unspecified) | -21.2% | x | -10.6% | x | x | 45.3%
Cc1ccc(C)c(-n2c(CCC(=O)O)ccc2-c2ccc(Cl)cc2)c1 | -16.1% | x | 4.4% | 13.9% | 7.94µM* | 7.8%
CCOc1cc(/C=C2\SC(=S)N(NS(=O)(=O)c3ccccc3)C2=O)ccc1O | u | 56.2µM* | -8.9% | -26.4% | -22.0% | -23.9%
